HSP90 inh: HSP90 inhibitors, primary screen, cell lysate, luminescence. Heat shock protein HSP 90 (rabbit reticulocyte lysate; luciferase refolding). Rabbit reticulocyte lysate, luciferase refolding luminescence, 3 h. 0.91% of 290,000 active. AID 1789, 2009. inhibition, % at 5.6 µM;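 active = inhibition above the screen-wide mean plus 3 SD, computed separately per campaign, cut at about 16% in these data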;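 also: inhibitors lower the luminescence because luciferase stays unfolded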
CF NFkB block: inhibitors of PAF-induced NF-kB signaling, primary screen, cell-based, GFP fluorescence, uHTS; KKLEB NF-kB-GFP reporter, GFP fluorescence overnight; inhibition, % at 5 µM; 0.86% of 360,000 active;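 active = at least 50% inhibition at 5 µM, scaled per plate between neutral and stimulator controls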;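 also: PAF is a Pseudomonas aeruginosa culture filtrate used as stimulus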
LGR2 antag: inhibitors of bursicon-induced LGR2 CRE-luciferase signal, primary screen, cell-based, HEK293, CRE-luciferase reporter, bursicon stimulation; inhibition, % at 9.99 µM; bursicon-stimulated, 4 h; 0.35% of 380,000 active; AID 720647, 2013;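 active = drop in luminescence signal, shown as inhibition above about 50% in the replicate tests, limit read from the data, passing the limit was not always enough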;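 also: agonist challenge used bursicon conditioned medium at about half maximal strength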
Peg3 promoter: Peg3 promoter-driven luciferase inhibitors, primary screen, cell-based, HeLa, luciferase luminescence; HeLa PEG-Prom luciferase reporter, overnight; inhibition, % at 20 µM; 1.7% of 360,000 active; AID 588405, 2011;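 active = inhibition of at least 50% at 20 µM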
KKLEB tox: cytotoxicity in KKLEB CF airway cells, primary screen, cytotoxicity control for CF NF-kB inhibitor project, cell-based, uHTS, fluorescence assay plates. activity change (cytotoxicity), % at 5 µM. AID 602141, 2011. KKLEB CF airway cells viability, ATPlite luminescence, overnight; hits give low values; cells stimulated with P. aeruginosa culture filtrate. 0.36% of 360,000 active;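 active = corrected activity change at or below -50% at 5 µM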
Mdm2 MdmX PPI: inhibitors of human Mdm2-MdmX association, primary screen, cell-based, luminescence, split luciferase, SaOS-2, uHTS; AID 485346, 2010; 3% of 330,000 active; SaOS-2 split-luciferase Mdm2/MdmX complementation; inhibition, % at 8 µM;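 active = inhibition of at least 50% at 8 µM in the primary screen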
Mdm2 MdmX conf: Mdm2-MdmX complex disruptors, retested hits, confirmation, luminescence, single concentration; shares compounds with Mdm2 MdmX PPI; 55% of 10,000 active; inhibition, % at 8 µM; Mdm2-MdmX binding, luminescent assay; AID 489028, 2010
FLuc counter: full-length luciferase signal inhibition, confirmation, counter-screen for Mdm2/MdmX interaction inhibitor project, cell-based, single concentration, SaOS-2 | inhibition, % at 8 µM | 77% of 6,200 active | AID 504607, 2011 | shares compounds with Mdm2 MdmX PPI | SaOS-2 full-length luciferase counterscreen, luminescence;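 active = mean inhibition at 8 µM reaching about 37%, which flags the compound as non-specific, limit read from the data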;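 also: p53-null SaOS-2 cells with luciferase driven by a doxycycline-inducible promoter; compound on cells about two nights before reading with doxycycline added after day one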
CF NFkB inh conf: inhibitors of PAF-induced NF-kB signaling, retest, confirmation, cell-based, GFP fluorescence, single concentration | shares compounds with CF NFkB block | KKLEB CF airway cells, overnight | inhibition, % at 5 µM | 64% of 1,300 active;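 also: stimulus PAF is a Pseudomonas aeruginosa filtrate and not platelet activating factor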
Of the large screens only hits and unclear results are named; the others gave an inactive call (follow-up assays come after a bar, where shown). Shown are actives, neighbours in structure and some others; about 3.6% of the full set was active somewhere. Rule as the data show it, unless noted: active = inhibition above about 40%; inactive = the rest.

C[C@]12C=CC(=O)C=C1CCC1C3CC[C@](O)(C(=O)CO)[C@@]3(C)CC3OC312 (stereo partly specified)	none
CCc1cc2cc3c(cc2nc1SCC(=O)Nc1cc(C)on1)OCO3	CF NFkB block 55, Mdm2 MdmX PPI 81 (no result: LGR2 antag) | Mdm2 MdmX conf inactive | CF NFkB inh conf 43
CC(=O)c1c(C)[nH]c(C(=O)CSc2nnc(-c3ccco3)n2Cc2ccccc2)c1C	none (no result: LGR2 antag)
COCCNC(=O)[C@@H]1[C@@H](CO)[C@@H]2Cn3c(cccc3=O)[C@@H]2N1Cc1ccccc1OC	none (no result: HSP90 inh, CF NFkB block, Peg3 promoter, KKLEB tox, Mdm2 MdmX PPI)
COc1ccc(CN(C(=O)CSc2nnc(-c3c[nH]c4ccccc34)o2)c2ccc(F)cc2)cc1OC	CF NFkB block 63, Peg3 promoter 107, Mdm2 MdmX PPI 66 (no result: LGR2 antag) | Mdm2 MdmX conf 74 | FLuc counter 70 | CF NFkB inh conf 68
C[C@H](CO)N1C[C@H](C)[C@H](CN(C)C(=O)Nc2cc(F)ccc2F)Oc2ncc(-c3cccc(F)c3)cc2C1=O	none (no result: HSP90 inh, CF NFkB block, Peg3 promoter, KKLEB tox, Mdm2 MdmX PPI)
CCOc1ccccc1C(=O)N/N=C/c1coc2ccc(C)cc2c1=O	CF NFkB block 71, Mdm2 MdmX PPI 79 | Mdm2 MdmX conf inactive | CF NFkB inh conf inactive
O=C(COc1cc(O)c2c(=O)cc(-c3ccccc3)oc2c1)c1ccccc1	none (no result: LGR2 antag)
COc1cccc(/C=C/C(=C2/C(=O)N(c3ccccc3)N=C2C)c2ccccc2)c1OC	none
COc1ccc2[nH]c3c(c2c1)CC(C)NC3=O (stereo unspecified)	CF NFkB block 61, Mdm2 MdmX PPI 78 | Mdm2 MdmX conf 74 | FLuc counter inactive | CF NFkB inh conf 71
O=S(=O)(c1cccc(F)c1)N1CC[C@@H]2[C@@H](CO)Nc3ccc(-c4cccc(F)c4)cc3[C@@H]21	none (no result: HSP90 inh, CF NFkB block, Peg3 promoter, KKLEB tox, Mdm2 MdmX PPI)
Cc1ccc(S(=O)(=O)Nc2nc3ccccc3nc2Nc2cccc(S(=O)(=O)N3CCCC3)c2)cc1	CF NFkB block 69, Mdm2 MdmX PPI 53 | Mdm2 MdmX conf 51 | FLuc counter 93 | CF NFkB inh conf 71
Cn1c(=O)cc(OCC(=O)NC2CCCCC2)c2ccccc21	none (no result: LGR2 antag)
Cc1cc2cc3c(cc2nc1SCC(=O)N1CCCC1)OCCO3	none
Cc1c(C=O)c(C=O)c(C)n1Cc1ccccc1	CF NFkB block 53, Mdm2 MdmX PPI 86 | Mdm2 MdmX conf 86 | FLuc counter inactive | CF NFkB inh conf 66
C[C@@H]1CCCCO[C@H](CN(C)Cc2ccc(Cl)c(Cl)c2)[C@H](C)CN([C@@H](C)CO)C(=O)c2cc(NS(=O)(=O)c3ccc(Cl)cc3)ccc2O1	none (no result: HSP90 inh, CF NFkB block, Peg3 promoter, KKLEB tox, Mdm2 MdmX PPI)
COc1cc(O)c(CC=C(C)C)c(O)c1C(=O)CCc1ccc(O)cc1	CF NFkB block 52, Mdm2 MdmX PPI 55 (no result: HSP90 inh) | Mdm2 MdmX conf inactive | CF NFkB inh conf 44
CCSC1(SCC)N=C(N)C2(C#N)C(c3ccc(OC)c(OC)c3OC)C12C#N (stereo unspecified)	CF NFkB block 79, Mdm2 MdmX PPI 69 (no result: HSP90 inh, LGR2 antag) | Mdm2 MdmX conf 50 | FLuc counter inactive | CF NFkB inh conf inactive
COc1cccc(CNCCO)c1OCc1ccc(Cl)cc1	none

Assay outcomes from PubChem BioAssay.
